The supplement of paper PMC13380429

Test system: Vero E6 infected with SARS-CoV-2
Test: inhibition of SARS-CoV-2 cytopathic effect; higher = more antiviral protection, active = above 15
Settings: 48 h

Measured: inhibition of SARS-CoV-2 cytopathic effect

CC(C)(C)c1nc(-c2cccc(NS(=O)(=O)c3c(F)cccc3F)c2F)c(-c2ccnc(N)n2)s1 [dabrafenib]
inactive: 1 nM -0.66% | 8.33 nM -0.54% | 100 nM 0.25% | 833.33 nM -1.77% | 10000 nM 13.1%

CCCCCCNC(=O)n1cc(F)c(=O)[nH]c1=O [carmofur]
inactive: 1 nM 2.01% | 8.33 nM 4.18% | 100 nM 2.63% | 833.33 nM 2.67% | 10000 nM 4.01%

CC(=O)Nc1ccc(S(=O)(=O)Nc2ccc([N+](=O)[O-])cc2)cc1 [sulfanitran]
inactive: 1 nM -1.18% | 8.33 nM -2.16% | 100 nM 0.76% | 833.33 nM 0.27% | 10000 nM -4.49%

CCOC(=O)C1=C(C)NC(=S)NC1c1cccc(O)c1 (stereo not given) [monastrol]
inactive: 1 nM 0.53% | 8.33 nM -0.07% | 100 nM 1.51% | 833.33 nM 0.94% | 10000 nM -1.39%

CC1(C)CCC(C)(C)c2cc(C(=O)Nc3ccc(C(=O)O)cc3)ccc21
inactive: 1 nM 0.12% | 8.33 nM 2.74% | 100 nM 1.53% | 833.33 nM 1.49% | 10000 nM 3.21%

O=C(O)CCC/C=C\C[C@@H]1[C@@H](/C=C/[C@@H](O)COc2cccc(Cl)c2)[C@H](O)C[C@@H]1O (racemic) [cloprostenol-(+/-)]
inactive: 1 nM -2.05% | 8.33 nM 0.95% | 100 nM 2.48% | 833.33 nM 5.03% | 10000 nM 0.05%

C[C@H](O)[C@H](O)[C@H]1CNc2nc(N)[nH]c(=O)c2N1 [sapropterin]
inactive: 1 nM -2.03% | 8.33 nM 2.62% | 100 nM 1% | 833.33 nM 0.55% | 10000 nM -1.44%

Cc1nc(-c2ccc(OCC(C)C)c(C#N)c2)sc1C(=O)O [febuxostat]
inactive: 1 nM -0.9% | 8.33 nM -0.46% | 100 nM -0.43% | 833.33 nM 2.99% | 10000 nM 1.58%

CC(=O)OC/C=C(C)/C=C/C=C(C)/C=C/C1=C(C)CCCC1(C)C [retinyl-acetate]
inactive: 1 nM -1.78% | 8.33 nM 0.37% | 100 nM -0.15% | 833.33 nM 1.34% | 10000 nM 0.15%

CNC(=O)c1c(C)oc2cc(Oc3ncnc4cc(OC)c(OC)cc34)ccc12 [fruquintinib]
inactive: 1 nM 2.39% | 8.33 nM -2.79% | 100 nM -1.12% | 833.33 nM -3.32% | 10000 nM -0.11%

Fc1ccc(-c2c3cccc(C(F)(F)F)c3nn2Cc2ccc(F)cc2Cl)cc1
inactive: 1 nM -0.96% | 8.33 nM -3.42% | 100 nM 2.69% | 833.33 nM -1.23% | 10000 nM 2.25%

Cc1ccccc1C(=O)Nc1ccc(C(=O)N2CCCC(O)c3cc(Cl)ccc32)c(C)c1 (stereo not given) [tolvaptan]
inactive: 1 nM 1.52% | 8.33 nM 1.94% | 100 nM 0.74% | 833.33 nM -1.55% | 10000 nM 1.54%

CC(COc1ccccc1)N(CCCl)Cc1ccccc1 (stereo not given) [phenoxybenzamine]
inactive: 1 nM 2.45% | 8.33 nM 2.51% | 100 nM 1.57% | 833.33 nM 0.91% | 10000 nM -0.17%

O=C(O)CNC(=O)c1ccccc1 [hippuric-acid]
inactive: 1 nM -0.58% | 8.33 nM 1.5% | 100 nM 3.97% | 833.33 nM 1.76% | 10000 nM 0.17%

NC(=O)C1=CN([C@@H]2O[C@H](COP(=O)(O)OP(=O)(O)OC[C@H]3O[C@@H](n4cnc5c(N)ncnc54)[C@H](O)[C@@H]3O)[C@@H](O)[C@H]2O)C=CC1 [coenzyme-I]
inactive: 1 nM -3.2% | 8.33 nM -4.29% | 100 nM 1.16% | 833.33 nM 1.03% | 10000 nM 1.66%

C=C[C@@](C)(/C=C/c1ccc(O)cc1)CCC=C(C)C [bakuchiol]
inactive: 1 nM 1.64% | 8.33 nM 2.39% | 100 nM 0.23% | 833.33 nM 0.59% | 10000 nM 0.79%

C[C@@]1(F)[C@H](O)[C@@H](CO)O[C@H]1n1ccc(N)nc1=O
inactive: 1 nM 0.11% | 8.33 nM -0.83% | 100 nM -0.8% | 833.33 nM 1.12% | 10000 nM 0.26%

CO[C@@]1(NC(=O)CSC[C@@H](N)C(=O)O)C(=O)N2C(C(=O)O)=C(CSc3nnnn3C)CS[C@@H]21 [cefminox]
inactive: 1 nM -0.91% | 8.33 nM 0.78% | 100 nM -1.2% | 833.33 nM -1.63% | 10000 nM 1.75%

C[C@]12CC[C@H](O)C[C@H]1CC[C@@H]1[C@@H]2C[C@@H](O)[C@]2(C)[C@@H](C3=CC(=O)OC3)CC[C@]12O [digoxigenin]
inactive: 1 nM -0.69% | 8.33 nM -0.54% | 100 nM -6.58% | 833.33 nM -10.3% | 10000 nM -14.1%

O=C(O)c1ccc(CN2CCC(CN[C@@H]3C[C@H]3c3ccccc3)CC2)cc1
inactive: 1 nM 0.72% | 8.33 nM 1.52% | 100 nM 1.24% | 833.33 nM 3.6% | 10000 nM 2.94%

Cc1cc(Nc2cc(C)c(C#N)c(N[C@@H](C)CCCC(C)(C)O)n2)n[nH]1
inactive: 1 nM -1.85% | 8.33 nM -0.28% | 100 nM -1.25% | 833.33 nM -6.81% | 10000 nM -8.95%

CC(=O)NS(=O)(=O)c1ccc(NC(=O)c2ccccc2C(=O)O)cc1 [phthalylsulfacetamide]
inactive: 1 nM -0.71% | 8.33 nM -1.43% | 100 nM -0.27% | 833.33 nM 0.53% | 10000 nM -0.38%

O=C(c1ccccc1)C(O)c1ccccc1 (stereo not given) [benzoin]
inactive: 1 nM 0.3% | 8.33 nM 0.27% | 100 nM -1.79% | 833.33 nM 1.45% | 10000 nM 0.76%

COc1ccc(-n2nc(C(F)(F)F)cc2-c2ccc(Cl)cc2)cc1
inactive: 1 nM 2.57% | 8.33 nM 3.29% | 100 nM 1.98% | 833.33 nM 1.58% | 10000 nM -5.13%

C[N+](C)(C)NCCC(=O)O [meldonium]
inactive: 1 nM -1.15% | 8.33 nM -0.85% | 100 nM -2.99% | 833.33 nM -0.28% | 10000 nM -2.51%

CCCCNc1ccc(C(=O)OCCN(C)C)cc1 [tetracaine]
inactive: 1 nM 2.75% | 8.33 nM -1.31% | 100 nM -0.22% | 833.33 nM -2.39% | 10000 nM 0.71%

Cc1ccccc1C(C(=O)NC1CCCCC1)N(C(=O)Cn1ccnc1C)c1cccc(F)c1 (stereo not given)
inactive: 1 nM -0.81% | 8.33 nM -1.8% | 100 nM 0.77% | 833.33 nM 1.79% | 10000 nM -0.96%

CC(C)NC(=O)N1CC[C@H](NC2=Nc3cc(F)ccc3N(CC(F)F)c3ccc(Cl)cc32)C1
inactive: 1 nM 2.37% | 8.33 nM 0.15% | 100 nM 3.33% | 833.33 nM 8.12% | 10000 nM -0.57%

OCCCNc1cc(-c2ccnc(Nc3cccc(Cl)c3)n2)ccn1
inactive: 1 nM 1.32% | 8.33 nM -0.77% | 100 nM 1.6% | 833.33 nM -16.6% | 10000 nM 11.2%

N[C@@H](CSC(c1ccccc1)(c1ccccc1)c1ccccc1)C(=O)O [S-trityl-L-cysteine]
inactive: 1 nM -0.89% | 8.33 nM -0.64% | 100 nM -2.17% | 833.33 nM -0.68% | 10000 nM -1.72%

C[C@@H](CN1CC(=O)NC(=O)C1)N1CC(=O)NC(=O)C1 [dexrazoxane]
inactive: 1 nM 1.89% | 8.33 nM 2.78% | 100 nM 2.19% | 833.33 nM 3.16% | 10000 nM -1.81%

C[N+]1(C)[C@@H]2CC[C@H]1C[C@@H](OC(=O)C(O)c1ccccc1)C2 (stereo not given in full) [homatropine-methylbromide]
inactive: 1 nM 0.79% | 8.33 nM 1.12% | 100 nM 0.14% | 833.33 nM 0.62% | 10000 nM 0.96%

C[C@@H]1C/C=C/C=C/C=C/C=C/[C@H](O[C@@H]2O[C@H](C)[C@@H](O)[C@H](N)[C@@H]2O)C[C@@H]2O[C@](O)(C[C@@H](O)C[C@H]3O[C@@H]3/C=C/C(=O)O1)C[C@H](O)[C@H]2C(=O)O [natamycin]
inactive: 1 nM 2.57% | 8.33 nM -0.49% | 100 nM -2.28% | 833.33 nM -6.12% | 10000 nM -4.75%

CN1CCC(c2c[nH]c3ccc(O)cc23)CC1
inactive: 1 nM -0.56% | 8.33 nM 2.91% | 100 nM 0.58% | 833.33 nM 3.92% | 10000 nM -0.8%

CNC(=O)[C@H]1O[C@@H](n2cnc3c(NCc4cccc(I)c4)ncnc32)[C@H](O)[C@@H]1O
inactive: 1 nM 0.17% | 8.33 nM 0.13% | 100 nM -0.04% | 833.33 nM 0.25% | 10000 nM -2.76%

CCCCCCCCCCCCCCCC[N+](C)(C)C [cetrimonium]
inactive: 1 nM 1.02% | 8.33 nM -0.39% | 100 nM 0.2% | 833.33 nM -3.96% | 10000 nM -18.4%

CC(NCCC(c1ccccc1)c1ccccc1)c1ccccc1 (stereo not given) [fendiline]
inactive: 1 nM 0.75% | 8.33 nM 2.18% | 100 nM -0.68% | 833.33 nM -4.72% | 10000 nM 11.9%

CC(C)(C)NCC(O)CSc1nc(-c2ccc(C(N)=O)s2)cs1 (stereo not given) [arotinolol]
inactive: 1 nM -12.3% | 8.33 nM -9.63% | 100 nM -11% | 833.33 nM -9.7% | 10000 nM -6.09%

O=C(O)[C@H](Cc1ccccc1)NCc1ccc(Cl)cc1
inactive: 1 nM 0.28% | 8.33 nM -1.27% | 100 nM -0.99% | 833.33 nM 1.08% | 10000 nM 0.65%
